Where “and” joins values, the source holds several entries; their conditions need not be identical. Equal entries are not always repeated. Inconclusive results are not listed. Calls of active or inactive are those of the source. The call rests on the fitted dose curve; in most records, active means well fitted curve in the direction sought with a large enough effect; inconclusive means small, poorly fitted or top-dose-only effect, or another doubt; inactive means no such curve, though single readings can be large; an effect the other way counts as inactive or inconclusive.
Legend:
[1] = Viability qHTS for spleen associated tyrosine kinase inhibitor (SYKi) drug resistant MV4-11 cells (AID 1963824); further: nearly all actives have a fitted effect of over 35% in size
Outline: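 SYK inhibitor-resistant MV4-11 AML cells, 500 per well, added to predispensed compounds and incubated 72 hr at 37 C, 5% CO2. Viability measured by CellTiter-Glo luminescence after 10 min at room temperature.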

[2] = Quantitative highthroughput screen to assess conditional lethalithy of NOMO1 cells grown in RPMI1640 with dialyzed fetal bovine serum (RPMI+ds) (AID 1963877); further: nearly all actives have a fitted effect of over 30% in size;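 on Viability: series mostly up to about 46 µM; 100% = DMSO control wells and 0% = empty wells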
Outline: (§1)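 Each medium arm—HPLM with 10% dialyzed FBS, or RPMI1640 with 5 mM glucose and 10% untreated or dialyzed FBS—was screened against an 11-point, 3-fold compound titration for 48 h at 37 °C, with CellTiter-Glo luminescence as endpoint.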

[3] = Quantitative highthroughput screen to assess conditional lethalithy of P12 Ichikawa cells grown in RPMI1640 with dialyzed fetal bovine serum (RPMI+ds) (AID 1963880); details: Potency: P12-Ichikawa viability; further: nearly all actives have a fitted effect of over 35% in size;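 on Viability: 100% = DMSO wells and 0% = empty wells on each plate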
Outline: as §1

[4] = Quantitative highthroughput screen to assess conditional lethalithy of P12 Ichikawa cells grown in RPMI1640 with untreated serum (RPMI+s) (AID 1963881); details: Potency: viability; further: nearly all actives have a fitted effect of over 35% in size;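 on Viability: series mostly up to about 46 µM; 100% = DMSO wells and 0% = empty wells without cells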
Outline: as §1

[5] = Quantitative highthroughput screen to assess conditional lethalithy of NOMO1 cells grown in RPMI1640 with untreated serum (RPMI+s) (AID 1963876); further: nearly all actives have a fitted effect of over 35% in size;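 on Viability: 100% = DMSO wells and 0% = empty wells without cells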
Outline: as §1

[6] = Quantitative highthroughput screen to assess conditional lethalithy of SEM cells grown in Human Plasma-Like Medium with dialyzed fetal bovine serum (HPLM+ds) (AID 1963882); further: nearly all actives have a fitted effect of over 35% in size; on Viability: series mostly up to about 46 µM
Outline: as §1

[7] = Quantitative highthroughput screen to assess conditional lethalithy of SEM cells grown in RPMI1640 with unreated serum (RPMI+s) (AID 1963883); further: nearly all actives have a fitted effect of over 35% in size;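 on Viability: 100% = DMSO wells and 0% = empty wells without cells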
Outline: as §1

[8] = Cellular viability qHTS for adrenocortical cancer (ACC) cell line SW-13 (AID 1963989); details: SW-13 ACC cells viability, CellTiter-Glo, 48 h; activity (max response): stronger effect = lower value; further: nearly all actives have a fitted effect of over 65% in size;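 on activity (max response): cells grown in serum-free medium with ITS supplement; on the % scale 0 is the no-effect control and ±100 the full control effect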
Outline: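 Luminescent ATP read-out (CellTiter-Glo, 20 min at room temperature) measured metabolically competent SW-13 cells after 48 h compound treatment. Final concentrations spanned up to 46 uM; bortezomib served as positive control.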

[9] = Cellular viability qHTS for adrenocortical cancer (ACC) cell line NCI-H295R (AID 1963990); further: nearly all actives have a fitted effect of over 60% in size
Outline: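 IC50 and maximal efficacy derive from four-parameter logistic modelling of titration curves, with reads scaled between DMSO-only wells (0%) and doxorubicin hydrochloride (100% inhibition). Compounds spanned up to 46 uM over 48 h.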

[10] = Quantitative highthroughput screen to assess conditional lethalithy of SEM cells grown in RPMI1640 with dialyzed fetal bovine serum (RPMI+ds) (AID 1963884); further: nearly all actives have a fitted effect of over 35% in size;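 on Viability: series mostly up to about 46 µM; 100% = DMSO control wells and 0% = empty wells without cells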
Outline: as §1

[11] = Quantitative highthroughput screen to assess conditional lethalithy of NOMO1 cells grown in Human Plasma-Like Medium with dialyzed fetal bovine serum (HPLM+ds) (AID 1963878); further: nearly all actives have a fitted effect of over 35% in size;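 on Viability: 100% = DMSO wells and 0% = empty wells on each plate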
Outline: as §1

[12] = Quantitative highthroughput screen to assess conditional lethalithy of P12 Ichikawa cells grown in Human Plasma-Like Medium with dialyzed fetal bovine serum (HPLM+ds) (AID 1963879); details: Potency: viability; further: nearly all actives have a fitted effect of over 35% in size; on Viability: series mostly up to about 46 µM
Outline: as §1
Potency means the concentration at half of the fitted maximal effect.

Nc1nc(=O)n([C@H]2C[C@H](O)[C@@H](CO)O2)cc1F
active: Potency [1] 0.0295 µM | Potency [2] 0.0209 µM | Potency [3] 0.0833 µM | Potency [4] 0.105 µM

Cc1ccc(C(C)(O)c2nc3ccccc3s2)c(C)c1 (configuration not stated)
active: Potency [1] 16.6 µM | Potency [5] 13.2 µM | Potency [3] 18.7 µM | Potency [4] 14.8 µM

CN(C(=O)c1ccc(F)cc1C(F)(F)F)C1CCN(c2nnc(-c3ccnn3C)c3ccccc23)CC1
active: Potency [1] 18.4 µM
inactive: Potency [5] | Potency [6] | Potency [7] | activity (max response) [8] -13.3% | Potency [9]

Cc1cc(Nc2nc(N[C@@H](C)c3ncc(F)cn3)ncc2Cl)n[nH]1
inactive: activity (max response) [8] -20.7%
active: Potency [1] 1.05 µM | Potency [5] 7.43 µM | Potency [6] 5.26 µM | Potency [7] 1.05 µM | Potency [10] 2.64 µM

CN1CCC(CNc2ccc3ncc(-c4cccc(OC(F)(F)F)c4)n3n2)CC1
active: Potency [1] 41.1 nM and 132 nM | Potency [2] 23.5 µM | Potency [11] 18.7 µM | Potency [6] 5.9 µM | Potency [7] 4.69 µM | Potency [10] 1.32 µM | Potency [8] 15.8 µM | Potency [9] 8.91 µM

CS(=O)(=O)c1ccc(-c2cnc(N)c(C(=O)Nc3ccccc3)n2)cc1
inactive: Potency [5] | Potency [12]
active: Potency [1] 2.91 µM | Potency [4] 8.33 µM | Potency [6] 8.33 µM | Potency [7] 9.35 µM | Potency [10] 8.33 µM

CN(C)C(=O)[C@H](O)[C@H](Cc1ccccc1)NC(=O)c1cc2cc(Cl)ccc2[nH]1
inactive: Potency [5]
active: Potency [1] 20.9 µM | Potency [7] 2.64 µM | Potency [10] 2.35 µM

CCS(=O)(=O)Nc1ccc2[nH]c(O)c(C(=Nc3ccc(CN4CCCCC4)cc3)c3ccccc3)c2c1
active: Potency [1] 0.0332 µM | Potency [2] 0.833 µM | Potency [11] 4.69 µM | Potency [6] 0.0743 µM | Potency [7] 0.0935 µM | Potency [10] 0.0935 µM | Potency [9] 1.26 µM

NC(=O)N1CCC(CC(=O)N2CCC([C@H]3c4ncc(Br)cc4CCc4cc(Cl)cc(Br)c43)CC2)CC1
active: Potency [1] 4.17 µM
inactive: Potency [2]

CCCCCNC(=O)N1CCC(CN(Cc2ccc(Cl)cc2)Cc2ccc([N+](=O)[O-])s2)C1 (configuration not stated)
inactive: Potency [5] | Potency [12] | Potency [3]
active: Potency [1] 13.2 µM | Potency [9] 28.2 µM

CNCCN(C)Cc1cn[nH]c1-c1ccc(OC2CC(OCCC3CCOCC3)C2)cc1 (configuration not stated)
inactive: Potency [5] | Potency [3] | Potency [4] | Potency [9]
active: Potency [1] 14.8 µM

CCOc1cc(CC(=O)N[C@@H](CC(C)C)c2ccccc2N2CCCCC2)ccc1C(=O)O
active: Potency [5] 0.332 µM | Potency [12] 2.35 µM | Potency [3] 3.32 µM | Potency [9] 25.1 µM
inactive: Potency [1] | Potency [6] | Potency [7] | Potency [10]

CCOC(=O)c1c(CSc2ccccc2)n(C)c2cc(Br)c(O)c(CN(C)C)c12
inactive: Potency [11] | Potency [12] | Potency [6] | Potency [10]
active: Potency [1] 10.5 µM | Potency [2] 16.6 µM

C[C@@H]1CN(CC(=O)N2CC(C)(C)c3ncc(Cc4ccc(F)cc4)cc32)[C@@H](CN2CCOC[C@H]2C)CN1
inactive: Potency [12] | Potency [3] | Potency [6] | Potency [10] | activity (max response) [8] -27%
active: Potency [1] 0.468 µM | Potency [2] 20.9 µM

c1ccc([C@H]2CN3CCSC3=N2)cc1
inactive: Potency [1] | Potency [2] | Potency [12] | Potency [3] | Potency [4] | Potency [6] | activity (max response) [8] -16.6% and 4.55% | Potency [9]

Cc1ccnc2c1NC(=O)c1cccnc1N2C1CC1
active: Potency [2] 2.09 µM
inactive: Potency [1] | Potency [12] | Potency [6] | Potency [7] | Potency [10] | activity (max response) [8] -0.191% | Potency [9]

COc1ncc(-c2ccc3nccc(-c4ccnnc4)c3c2)cc1NS(=O)(=O)c1ccc(F)cc1F
active: Potency [1] 58 nM and 132 nM | Potency [5] 0.105 µM | Potency [4] 0.743 µM | Potency [6] 0.469 µM | Potency [10] 0.372 µM | Potency [8] 1.12 µM | Potency [9] 0.0282 µM

— PubChem BioAssay (NCATS)
